Measured values from the supplement of paper PMC8728848.
About 410 targets per protein were measured; listed, in parts, are those with the strongest signals and a random draw of the rest.

Legend:
Assay in all cases: glycan array binding signal (z-score within array); higher = stronger binding
Details in all cases: glycan notation: IUPAC condensed, linker removed
[1] = biological target: Fuc(a1-2)Gal(b1-3)GalNAc
Procedure, shortened: (§1)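 Glycan array data were curated from 3228 arrays in the Consortium for Functional Glycomics database and kept only where the protein sequence was available. Glycan names were converted to IUPAC-condensed notation, and columns mapping to the same glycan were averaged. The binding signal is a within-array Z-score, averaged across arrays of the same protein sequence at different concentrations or buffers and across linkers. Negative Z-scores can be read as non-binding.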

[2] = biological target: Fuc(a1-2)Gal(b1-3)GalNAc(b1-4)[Neu5Ac(a2-3)]Gal(b1-4)Glc
Procedure, shortened: as §1

[3] = biological target: Fuc(a1-2)Gal(b1-3)GlcNAc(b1-3)[Neu5Ac(a2-6)Gal(b1-4)GlcNAc(b1-6)]Gal(b1-4)Glc
Procedure, shortened: as §1

[4] = biological target: Fuc(a1-2)Gal(b1-4)GlcNAc(b1-3)Gal(b1-4)GlcNAc(b1-3)Gal(b1-4)GlcNAc
Procedure, shortened: as §1

[5] = biological target: Fuc(a1-2)Gal(b1-4)GlcNAc(b1-3)[Fuc(a1-2)Gal(b1-4)GlcNAc(b1-6)]GalNAc
Procedure, shortened: as §1

[6] = biological target: Fuc(a1-2)Gal(b1-4)[Fuc(a1-3)]GlcNAc(b1-3)GalNAc
Procedure, shortened: as §1

[7] = biological target: Fuc(a1-2)Gal6S(b1-4)GlcNAc
Procedure, shortened: as §1

[8] = biological target: Fuc(a1-2)[Gal(a1-3)]Gal
Procedure, shortened: as §1

[9] = biological target: Fuc(a1-2)[Gal(a1-3)]Gal(b1-4)GlcNAc(b1-2)Man(a1-3)[Fuc(a1-2)[Gal(a1-3)]Gal(b1-4)GlcNAc(b1-2)Man(a1-6)]Man(b1-4)GlcNAc(b1-4)[Fuc(a1-6)]GlcNAc
Procedure, shortened: as §1

[10] = biological target: Fuc(a1-2)[Gal(a1-3)]Gal(b1-4)GlcNAc(b1-3)[Fuc(a1-2)[Gal(a1-3)]Gal(b1-4)GlcNAc(b1-6)]GalNAc
Procedure, shortened: as §1

[11] = biological target: Fuc(a1-2)[GalNAc(a1-4)]Gal(b1-4)GlcNAc
Procedure, shortened: as §1

[12] = biological target: Fuc(a1-3)[Gal(b1-4)]GlcNAc(b1-3)GalNAc
Procedure, shortened: as §1

[13] = biological target: Gal(a1-3)Gal(b1-4)[Fuc(a1-3)]GlcNAc
Procedure, shortened: as §1

[14] = biological target: Gal(b1-3)Gal
Procedure, shortened: as §1

[15] = biological target: Gal(b1-3)Gal(b1-4)GlcNAc
Procedure, shortened: as §1

[16] = biological target: Gal(b1-3)GalNAc(a1-3)[Fuc(a1-2)]Gal(b1-4)Glc
Procedure, shortened: as §1

[17] = biological target: Gal(b1-3)GalNAc(a1-3)[Fuc(a1-2)]Gal(b1-4)GlcNAc
Procedure, shortened: as §1

[18] = biological target: Gal(b1-3)GalNAc(b1-3)Gal
Procedure, shortened: as §1

[19] = biological target: Gal(b1-3)GalNAc(b1-3)Gal(a1-4)Gal(b1-4)Glc
Procedure, shortened: as §1

[20] = biological target: Gal(b1-3)GalNAc(b1-4)Gal(b1-4)Glc
Procedure, shortened: as §1

[21] = biological target: Gal(b1-3)GalNAc(b1-4)[Neu5Ac(a2-3)]Gal(b1-4)Glc
Procedure, shortened: as §1

[22] = biological target: Gal(b1-3)GlcNAc
Procedure, shortened: as §1

[23] = biological target: Gal(b1-3)GlcNAc(b1-3)Gal(b1-3)GlcNAc
Procedure, shortened: as §1

[24] = biological target: Gal(b1-3)[GlcNAc(b1-6)]GalNAc
Procedure, shortened: as §1

[25] = biological target: Gal(b1-3)[Neu5Ac(a2-6)]GalNAc
Procedure, shortened: as §1

[26] = biological target: Gal(b1-4)Glc
Procedure, shortened: as §1

[27] = biological target: Gal(b1-4)GlcNAc(b1-3)Gal(b1-3)GlcNAc
Procedure, shortened: as §1

[28] = biological target: Gal(b1-4)GlcNAc(b1-3)Gal(b1-4)GlcNAc(b1-3)Gal(b1-4)GlcNAc(b1-3)Gal(b1-4)GlcNAc(b1-3)Gal(b1-4)GlcNAc(b1-2)[Gal(b1-4)GlcNAc(b1-3)Gal(b1-4)GlcNAc(b1-3)Gal(b1-4)GlcNAc(b1-3)Gal(b1-4)GlcNAc(b1-3)Gal(b1-4)GlcNAc(b1-6)]Man(a1-6)[Gal(b1-4)GlcNAc(b1-3)Gal(b1-4)GlcNAc(b1-3)Gal(b1-4)GlcNAc(b1-3)Gal(b1-4)GlcNAc(b1-3)Gal(b1-4)GlcNAc(b1-2)Man(a1-3)]Man(b1-4)GlcNAc(b1-4)[Fuc(a1-6)]GlcNAc
Procedure, shortened: as §1

[29] = biological target: Gal(b1-4)GlcNAc(b1-3)[Gal(b1-4)GlcNAc(b1-6)]GalNAc
Procedure, shortened: as §1

[30] = biological target: Gal(b1-4)GlcNAc(b1-6)Gal(b1-4)GlcNAc
Procedure, shortened: as §1

[31] = biological target: Gal(b1-4)GlcNAc(b1-6)[Gal(b1-3)]GlcNAc
Procedure, shortened: as §1

[32] = biological target: Gal6P(b1-4)GlcNAc
Procedure, shortened: as §1

[33] = biological target: GalNAc(b1-3)Gal
Procedure, shortened: as §1

[34] = biological target: GalNAc(b1-3)Gal(a1-4)Gal(b1-4)GlcNAc
Procedure, shortened: as §1

[35] = biological target: GalNAc(b1-4)Gal(b1-4)Glc
Procedure, shortened: as §1

[36] = biological target: GlcNAc(a1-4)Gal(b1-4)GlcNAc(b1-3)Gal(b1-4)Glc
Procedure, shortened: as §1

[37] = biological target: GlcNAc(a1-4)Gal(b1-4)GlcNAc(b1-3)Gal(b1-4)GlcNAc(b1-3)Gal(b1-4)GlcNAc
Procedure, shortened: as §1

[38] = biological target: GlcNAc(b1-2)Gal(b1-3)GalNAc
Procedure, shortened: as §1

[39] = biological target: GlcNAc(b1-2)Man(a1-3)[GlcNAc(b1-2)Man(a1-6)]Man(b1-4)GlcNAc(b1-4)[Fuc(a1-6)]GlcNAc
Procedure, shortened: as §1

[40] = biological target: GlcNAc(b1-3)Fuc
Procedure, shortened: as §1

[41] = biological target: GlcNAc(b1-3)Gal(b1-4)GlcNAc(b1-3)[GlcNAc(b1-3)Gal(b1-4)GlcNAc(b1-3)]GalNAc
Procedure, shortened: as §1

[42] = biological target: GlcNAc(b1-3)Man
Procedure, shortened: as §1

[43] = biological target: GlcNAc(b1-4)GlcNAc
Procedure, shortened: as §1

[44] = biological target: Neu5Ac(a2-3)Gal(b1-3)GalNAc(b1-4)[Neu5Ac(a2-8)Neu5Ac(a2-3)]Gal(b1-4)Glc
Procedure, shortened: as §1

[45] = biological target: Neu5Ac(a2-3)Gal(b1-3)GlcNAc(b1-3)Gal(b1-3)GlcNAc
Procedure, shortened: as §1

[46] = biological target: Neu5Ac(a2-3)Gal(b1-3)GlcNAc(b1-3)GalNAc
Procedure, shortened: as §1

[47] = biological target: Neu5Ac(a2-3)Gal(b1-3)[Fuc(a1-4)]GlcNAc(b1-3)Gal(b1-3)[Fuc(a1-4)]GlcNAc
Procedure, shortened: as §1

[48] = biological target: Neu5Ac(a2-3)Gal(b1-3)]Neu5Ac(a2-3)Gal(b1-4)]GlcNAc
Procedure, shortened: as §1

[49] = biological target: Neu5Ac(a2-3)Gal(b1-4)Glc
Procedure, shortened: as §1

[50] = biological target: Neu5Ac(a2-3)Gal(b1-4)[Fuc(a1-3)]GlcNAc(b1-3)Gal(b1-4)GlcNAc
Procedure, shortened: as §1

[51] = biological target: Neu5Ac(a2-6)Gal
Procedure, shortened: as §1

[52] = biological target: Neu5Ac(a2-6)Gal(b1-4)GlcNAc(b1-2)[Neu5Ac(a2-6)Gal(b1-4)GlcNAc(b1-4)]Man(a1-3)[GlcNAc(b1-4)][Neu5Ac(a2-6)Gal(b1-4)GlcNAc(b1-2)[Neu5Ac(a2-6)Gal(b1-4)GlcNAc(b1-6)]Man(a1-6)]Man(b1-4)GlcNAc(b1-4)GlcNAc
Procedure, shortened: as §1

[53] = biological target: Neu5Ac(a2-6)Gal(b1-4)GlcNAc(b1-3)Gal(b1-4)GlcNAc
Procedure, shortened: as §1

[54] = biological target: Neu5Ac(a2-6)Gal(b1-4)GlcNAc(b1-6)[Gal(b1-3)]GalNAc
Procedure, shortened: as §1

[55] = biological target: Neu5Ac(a2-6)Gal(b1-4)GlcNAc6S
Procedure, shortened: as §1

[56] = biological target: Neu5Ac(a2-8)Neu5Ac(a2-8)Neu5Ac(a2-3)[Gal(b1-3)GalNAc(b1-4)]Gal(b1-4)Glc
Procedure, shortened: as §1

[57] = biological target: Neu5Ac(a2-8)Neu5Gc(a2-3)Gal(b1-4)GlcNAc
Procedure, shortened: as §1

B1: Epa7 (Candida glabrata), Q6DTM6_CANGB (protein)
chain: MGSSHHHHHHSSGLVPRGSHMKDDYSSFLSNNNLGWTDPTEFPLGCSPNVTTPKNGLSMELYSYDLRKNGSYPCWDAAYLDPNYPRTGYKSHRLLAKVDGVTGNINFYYHATKGCTPEIDHLPASYNYPKPLTMTNFTMLLYGYFKPKVTGYHTFTISADDLLFVNFGAGNAFDCCKRESSADDFGNYQAYAVWGSQTAKDDLTVHLDAGLYYPIRIFFNNREYDAELSLTLKTESDSNPVIDFSDYFYSFDDTKDGCPGLVSYDTS
Which results are given for B1?
glycan array binding signal (z-score) [1]: -0.169; glycan array binding signal (z-score) [2]: -0.072; glycan array binding signal (z-score) [3]: -0.206; glycan array binding signal (z-score) [4]: -0.253; glycan array binding signal (z-score) [5]: -0.209; glycan array binding signal (z-score) [6]: -0.027; glycan array binding signal (z-score) [7]: -0.285; glycan array binding signal (z-score) [8]: -0.213; glycan array binding signal (z-score) [9]: -0.241; glycan array binding signal (z-score) [10]: -0.208; glycan array binding signal (z-score) [11]: -0.256; glycan array binding signal (z-score) [12]: -0.19; glycan array binding signal (z-score) [13]: -0.201; glycan array binding signal (z-score) [14]: 2.85; glycan array binding signal (z-score) [15]: 5.79; glycan array binding signal (z-score) [16]: 5.79; glycan array binding signal (z-score) [17]: 5.59; glycan array binding signal (z-score) [18]: 11; glycan array binding signal (z-score) [19]: 4.75; glycan array binding signal (z-score) [20]: 7.99; glycan array binding signal (z-score) [21]: 4.82; glycan array binding signal (z-score) [22]: -0.104; glycan array binding signal (z-score) [23]: -0.207; glycan array binding signal (z-score) [24]: 1.21; glycan array binding signal (z-score) [25]: 4.18; glycan array binding signal (z-score) [26]: -0.199; glycan array binding signal (z-score) [27]: -0.246; glycan array binding signal (z-score) [28]: 0.068; glycan array binding signal (z-score) [29]: 5.02; glycan array binding signal (z-score) [30]: 0.23; glycan array binding signal (z-score) [31]: 5.53; glycan array binding signal (z-score) [32]: -0.241; glycan array binding signal (z-score) [33]: -0.245; glycan array binding signal (z-score) [34]: -0.251; glycan array binding signal (z-score) [35]: -0.213; glycan array binding signal (z-score) [36]: -0.234; glycan array binding signal (z-score) [37]: -0.237; glycan array binding signal (z-score) [38]: -0.197; glycan array binding signal (z-score) [39]: -0.232; glycan array binding signal (z-score) [40]: -0.233; glycan array binding signal (z-score) [41]: -0.225; glycan array binding signal (z-score) [42]: -0.232; glycan array binding signal (z-score) [43]: -0.23; glycan array binding signal (z-score) [44]: -0.06; glycan array binding signal (z-score) [45]: -0.256; glycan array binding signal (z-score) [46]: -0.21; glycan array binding signal (z-score) [47]: -0.196; glycan array binding signal (z-score) [48]: -0.228; glycan array binding signal (z-score) [49]: -0.257; glycan array binding signal (z-score) [50]: -0.189; glycan array binding signal (z-score) [51]: -0.228; glycan array binding signal (z-score) [52]: -0.234; glycan array binding signal (z-score) [53]: -0.258; glycan array binding signal (z-score) [54]: 1.19; glycan array binding signal (z-score) [55]: -0.257; glycan array binding signal (z-score) [56]: 0.014; glycan array binding signal (z-score) [57]: -0.241
